This is an account of results in PubChem BioAssay (NCI).

Test [1] can be described thus: NCI Yeast Anticancer Drug Screen. Data for the rad50 strain (AID 155).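 Note: 0% = growth of vehicle-only cultures of the same strain.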 The following applies: S. cerevisiae rad50 strain growth inhibition; at 50.0 µM; hits give high values. Summed up: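 DNA repair mutant yeast, compound exposure, growth read-out; inhibition is taken relative to vehicle.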
Test [2] is described as follows: NCI Yeast Anticancer Drug Screen. Data for the mec2-1 strain (AID 157). Conditions: S. cerevisiae mec2-1 strain, at 50.0 µM, hits give high values. Summed up: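 Using mec2-1 yeast: add compound, measure growth, express inhibition versus vehicle-treated cultures.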
The nature of test [3]: NCI Yeast Anticancer Drug Screen. Data for the sgs1 mgt1 strain (AID 161).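 Note: 0% = growth of cultures given vehicle only.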 The following applies: S. cerevisiae sgs1 mgt1 strain, at 50.0 µM, hits give high values. Summed up:
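This yeast growth screen uses a strain with defined DNA-repair lesions; compound-treated growth is compared with vehicle-treated growth.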

Test [4] can be described thus: NCI Yeast Anticancer Drug Screen. Data for the cln2 rad14 strain (AID 165).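 Note: 0% = growth equal to vehicle treated cultures.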 Conditions: S. cerevisiae cln2 rad14 strain, at 50.0 µM, hits give high values. Summed up:
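Yeast strain cln2 rad14, bearing defects in cell cycle control and DNA repair, serves as the test system; values reflect growth inhibition compared with vehicle.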

Test [5] in a line: NCI Yeast Anticancer Drug Screen. Data for the bub3 strain (AID 167). The following applies: S. cerevisiae bub3 mutant strain, at 50.0 µM, hits give high values. The method in brief:
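In this screen, a yeast mutant lacking normal mitotic checkpoint function is challenged with compound. Relative growth versus vehicle gives the inhibition value.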

A short description of test [6]: NCI Yeast Anticancer Drug Screen. Data for the mlh1 rad18 strain (AID 175). Conditions: S. cerevisiae mlh1 rad18 strain growth inhibition; at 50.0 µM; hits give high values. Summed up: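 Steps: expose repair-defective yeast to compound; measure growth; express inhibition against vehicle-treated controls.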

Molecules are shown by their SMILES. Compounds without any hit were thinned out: in the full panel of roughly 79,000, 15% have a hit. Unmarked numbers belong to inactive results. Active and inactive are the calls of the source. Cut-off read from the data, not from the text of the source: active = growth inhibition above about 70%; inactive = the rest.

Regarding `COC(=O)C1=C2C3(O)CC4CC5C3CCC(C)N5C24C2CCC(O)C(OC)C2C1OC(=O)c1ccccc1` (stereo unspecified), the growth inhibition in test [1] was -34.6%; in test [2], -38.3%; in test [3], -20.9%; in test [4], -1.85%; in test [5], -30.4%; in test [6] it was 4.35%.
For the compound `COC(=O)C1(Cc2ccc3c(c2)CCC3)Cc2ccccc2C1=O` (stereo unspecified), the growth inhibition in test [1] was 5.1%; in test [2], 22.4%; in test [3], 25.1%; in test [4], 21.6%; in test [5], 49.5%; in test [6] it was 8.8%.
`CCOC(=O)C(O)(NC(=O)Nc1ccc(F)cc1)C(F)(F)F` (stereo unspecified): the growth inhibition in test [1] is -22.4%; in test [2] it was -22.3%; in test [3], -72.9%; in test [4], -35.9%; in test [5] it was -37.3%; in test [6] it was -60.9%.
Turning to `COc1ccc(/C=N/N2CN(C(C)C(=O)O)B(NC34CC5CC(CC(C5)C3)C4)N=C2N)cc1OC` (stereo unspecified), the growth inhibition in test [1] was -16.6%; in test [2], -14.2%; in test [3], 10.3%; in test [4], -25.2%; in test [5], 1.3%; in test [6] it was -6.4%.
As for `COC1OC2COC1(OCc1ccccc1)C1OC(C)(C)OC21` (stereo unspecified), the growth inhibition in test [1] is -23.8%; in test [2] it was -5.85%; in test [3], -29.9%; in test [4], -0.8%; in test [5], -26.2%; in test [6] it was 5.35%.
Turning to `CSC1=C(CCC(C)CCCC(C)CCCC(C)CCCC(C)CCCC(C)CCCC(C)C)C(=O)c2sccc2C1=O` (stereo unspecified), the growth inhibition in test [1] is 15.7%; in test [2], 13.6%; in test [3] it was -1.45%; in test [4], -17.9%; in test [5] it was 11.5%; in test [6] it was -5.95%.
On to `Nc1cc(Cl)cc2[nH]c(=O)c3cc(Cl)ccc3c12`, for which the growth inhibition was 39.8% in test [1]; 7.25% in test [2]; 13.6% in test [3]; 5.35% in test [4]; 17.2% in test [5]; 38% in test [6].
As to `CCc1cccc(CC)c1Nc1nc(-c2ccccc2-c2ccccc2)cs1`, the growth inhibition in test [1] is -29.1%; in test [2], -4.4%; in test [3], -7.05%; in test [4] it was -99.2%; in test [5] it was -20.9%; in test [6], -39.9%.
Regarding `[Cl][Pd][Cl].[NH-]c1ccc(/C=C2\C=Cc3ccccc32)cc1.[NH-]c1ccc(/C=C2\C=Cc3ccccc32)cc1`, the growth inhibition is 89.5% (active) in test [1]; 32.8% in test [2]; 83.7% (active) in test [3]; 47.4% in test [4]; 75.5% (active) in test [5]; 79.3% (active) in test [6].
`CCCCCCCCCOc1ccc2ccccc2c1`: the growth inhibition was -16.9% in test [1]; 16.1% in test [2]; 22.4% in test [3]; -17.9% in test [4]; -15.2% in test [5]; -4.5% in test [6].
In the case of `O=C(O)C(=O)Cc1c[nH]c2ccccc12`, the growth inhibition in test [1] is 1.2%; in test [2], -7.55%; in test [3] it was 29.4%; in test [4] it was 7.3%; in test [5], -11.1%; in test [6] it was -3.7%.
As for `COC(=NC(C)C)NC(C)C`, the growth inhibition in test [1] was 6.3%; in test [2] it was -17.2%; in test [3], 5.65%; in test [4], 14.2%; in test [5], 5.4%; in test [6] it was 14.4%.
In the case of `COc1ccc2c(c1)/C(=C/c1cc(OC)c(OC)c(OC)c1)C(=O)N2`, the growth inhibition in test [1] is 4.3%; in test [2], -27.2%; in test [3], -8.7%; in test [4] it was -1.4%; in test [5] it was 1.2%; in test [6], 2.85%.
For `NC(c1ccccc1)(c1ccccc1)c1ccccc1`, the growth inhibition in test [1] is 20.1%; in test [2], 2.9%; in test [3] it was 43.9%; in test [4], -9.8%; in test [5] it was 19.4%; in test [6], 11%.
`CC(C)COc1ccc(O)cc1`: the growth inhibition is 8.95% in test [1]; -3.55% in test [2]; -16.5% in test [3]; -43.5% in test [4]; -11% in test [5]; 3.35% in test [6].
For `Cc1c(Cl)c2ccccc2n1S(=O)(=O)c1ccccc1`, the growth inhibition was 38.1% in test [1]; -3.55% in test [2]; 31.2% in test [3]; 22.1% in test [4]; 10.5% in test [5]; 21.9% in test [6].
Regarding `Cc1n[nH]c(=O)n1N1C(=O)c2ccccc2C1=O`, the growth inhibition is -1.25% in test [1]; -10.1% in test [2]; -25.7% in test [3]; -3.45% in test [4]; -19.6% in test [5]; -26.6% in test [6].
As for `Nc1ccc(S(=O)(=O)c2ccc(Nc3ccnc4cc(Cl)ccc34)cc2)cc1`, the growth inhibition is 23.1% in test [1]; 13.6% in test [2]; 5.05% in test [3]; 7.55% in test [4]; 1.6% in test [5]; 12.8% in test [6].
`CC(=O)Cc1ccc(Cl)cc1[N+](=O)[O-]`: the growth inhibition in test [1] is -14.8%; in test [2], 5.95%; in test [3], -8.5%; in test [4], -24.3%; in test [5] it was -9.7%; in test [6], 1.9%.
In the case of `CCCCCCCCCCCC(=O)NC(=S)Nc1ccc(C(=O)OCC)cc1`, the growth inhibition was 29.9% in test [1]; 31.9% in test [2]; 57.9% in test [3]; 1.35% in test [4]; 29.4% in test [5]; 45.4% in test [6].
Consider `CCCCCCn1cnc2c(=O)[nH]c(N)nc21`, for which the growth inhibition in test [1] is -2%; in test [2] it was 3.5%; in test [3] it was -17.2%; in test [4], -7.05%; in test [5], -8.65%; in test [6] it was -10.2%.
